DT40 TDP1 CPT: DT40-hTDP1 cell growth loss with CPT; chicken DT40 Tdp1-/-;hTDP1 cells + 20 nM CPT, ATP luminescence, 48 h; Potency, µM (titrated, usually from 46.2 µM), inactives show at the highest dose activity change, negative = growth inhibition, usual class: inhibitors; 420,000 tested, 12% active; AID 686979; also: potency is read from the fitted curve at half-maximal effect; nearly all actives have a fitted effect of over 55% in size
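Cell growth measured by CellTiter-Glo luminescence after a minimum 48 h, 37 C compound exposure with 20 nM CPT in Tdp1-knockout DT40 cells stably expressing hTDP1, seeded 400/well; qHTS titration format.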
CtBP-E1A blk: blocks the CtBP interaction with E1A; activity change, % (test concentration not listed); AID 651724; 340,000 tested, 0.49% active; AlphaScreen GST-E1A/His-CtBP binding, 1536-well; stronger effect = lower value; in the data active = activity change below about -65%; inconclusive = mostly about -30% to -63%
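Homogeneous bead-based format: GST-tagged E1A captured on glutathione donor beads, His-tagged CtBP on nickel acceptor beads; compounds precede bead addition by 2 h at 37 °C.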
Six1-Eya2 inh: blocks human Six1 binding to Eya2 | Q15475+O00167 | AlphaScreen GST-Six1/His-Eya2 binding, biochemical; stronger effect = lower value | activity change, % (concentration not given with the values) | 360,000 tested, 0.56% active; in the data active = activity change below about -65%; inconclusive = mostly about -30% to -63%
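AlphaScreen with GST-Six1 and His-Eya2 (5X mix: 250 nM and 500 nM), glutathione donor and nickel acceptor beads; buffer 50 mM Tris pH 8.0, 300 mM NaCl, 1 mM TCEP; 1 h at 37 C in the dark.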
IL1B secr inh: inhibitors of inflammasome signaling (IL-1 beta secretion); THP-1 LPS/ATP IL-1B secretion, AlphaLISA, 16 h; stronger effect = lower value; activity change, % at 57.5 µM; 360,000 tested, 4.7% active; AID 743279; in the data active = activity change below about -50%; inconclusive = mostly about -30% to -49%
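Secreted IL-1B measured by AlphaLISA bead assay after 16 h compound exposure of THP-1 cells; compounds (final up to 57.5 uM) added 1 h before LPS (250 ng/mL) and ATP (1.25 mM) stimulation; lower signal means less secretion.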
TDP1 cell noCPT: qHTS for Inhibitors of human tyrosyl-DNA phosphodiesterase 1 (TDP1): qHTS in cells in absence of CPT; DT40 Tdp1-/- hTDP1 cells, no CPT, ATP luminescence, 48 h; Potency, µM (doses to about 46.2 µM), for inactives: at the highest dose activity change, negative = growth inhibition, usual class: inhibitors; 420,000 tested, 15% active; AID 686978, 2013; also: potency is read from the fitted curve at half-maximal effect; nearly all actives have a fitted effect of over 55% in size
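Growth kinetics read by CellTiter-Glo luminescence after ≥48 hr at 37 °C. Cells: DT40 Tdp1-/- stably carrying human TDP1, 400 per well, compound exposure in the absence of CPT (DMSO vehicle).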
TDP1 inh: inhibitors of human tyrosyl-DNA phosphodiesterase TDP1 | Q9NUW8 | recombinant TDP1, AlphaScreen DNA substrate cleavage | Potency, µM (doses to about 130 µM), without a hit: top-dose activity change, negative = inhibition, usual class: inhibitors | 350,000 tested, 0.28% active; also: potency is read from the fitted curve at half-maximal effect; nearly all actives have a fitted effect of over 40% in size
Target sequence (Q9NUW8 whole entry, looked up): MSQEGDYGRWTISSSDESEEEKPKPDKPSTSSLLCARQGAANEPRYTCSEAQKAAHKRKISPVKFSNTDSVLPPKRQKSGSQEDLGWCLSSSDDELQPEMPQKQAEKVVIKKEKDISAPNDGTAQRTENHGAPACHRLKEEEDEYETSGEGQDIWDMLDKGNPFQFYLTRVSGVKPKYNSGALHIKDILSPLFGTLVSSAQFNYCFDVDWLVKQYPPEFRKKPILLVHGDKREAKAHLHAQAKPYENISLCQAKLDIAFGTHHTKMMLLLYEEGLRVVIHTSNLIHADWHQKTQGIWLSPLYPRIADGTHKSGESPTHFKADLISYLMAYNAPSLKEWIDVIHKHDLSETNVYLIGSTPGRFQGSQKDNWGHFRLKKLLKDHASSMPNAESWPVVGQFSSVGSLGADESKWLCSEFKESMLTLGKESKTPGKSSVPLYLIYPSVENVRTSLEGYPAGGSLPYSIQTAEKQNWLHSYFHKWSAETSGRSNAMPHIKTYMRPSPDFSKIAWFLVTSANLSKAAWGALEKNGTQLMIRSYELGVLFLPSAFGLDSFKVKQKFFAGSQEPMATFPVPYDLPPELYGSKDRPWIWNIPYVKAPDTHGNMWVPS
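Signal: AlphaScreen proximity between streptavidin donor and anti-FITC acceptor beads on intact substrate. Reaction: Tdp1 1 nM, substrate 15 nM final, 5 min RT after 15 min compound preincubation.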
* marks the source's active call; other numbers are inactive results; u = inconclusive; x = no result given; [ ] = remark or other dose. An excerpt weighted towards active compounds, which were near 18% of everything screened. Unless noted, calls follow the shape of the dose curve; as a rule, active = well fitted curve in the direction sought with a large enough effect; inconclusive = small, poorly fitted or top-dose-only effect, or another doubt; inactive = no such curve, though single readings can be large; an effect the other way counts as inactive or inconclusive. % is scaled to controls: 0 for no effect and ±100 for the full control effect.

SMILES	DT40 TDP1 CPT	CtBP-E1A blk	Six1-Eya2 inh	IL1B secr inh	TDP1 cell noCPT	TDP1 inh
CC(=O)N1c2ccc(S(=O)(=O)N3CCC(C(=O)Nc4cccc(C(F)(F)F)c4)CC3)cc2CC1C (configuration not stated)	16µM*	0	-4	-5	u	4%
CCOc1ccc(-c2cc(-c3nc(-c4cc(OC)c(OC)c(OC)c4)no3)[nH]n2)cc1Cl	5.8µM*	x	x	x	3.3µM*	3%
O=C(C[C@H]1C[C@H](C(=O)N2CCCCC2)[C@@]2(CCc3ccccc3)c3[nH]c4ccc(Cl)cc4c3CCN2C1=O)NCCc1ccccn1	u	3	-2	0	18µM*	2%[56.1 µM]
CCOC(=O)C(=C1Nc2ccccc2N1)n1c(-c2ccco2)nc2ccccc21	7.3µM*	-9	-13	3	u	x
CCOC(=O)/C=C1\CN(CCC(C)C)S(=O)(=O)c2ccccc21	-5%	2	7	-2	u	x
COc1ccc(OCc2nc(-c3ccc(OC)c(OC)c3)no2)cc1	16µM*	x	x	x	u	x
Cc1sc2c3ccsc3ccc2[n+]1C	13µM*	-12	9	-100*	16µM*	10%
CCCC(=O)NC(=S)Nc1cccc(Cl)c1N1CCCCC1	u	-1	0	64	u	2%
COc1ccc2c(c1)NC(c1cc(Cl)cc(Cl)c1O)c1cccn1-2 (configuration not stated)	-3%	-11	-15	41	u	3%
CCOc1ccc(C(=O)c2cn(CC(=O)Nc3ccc4c(c3)OCO4)c3ccc(OC)cc3c2=O)cc1	u	x	x	x	u	9%
COc1ccc(NS(=O)(=O)c2cc(OC)ccc2NC(=O)c2cc(C)oc2C)cc1	5.2µM*	-4	-20	41	2.6µM*	2%
COc1ccc(C2C(=O)N(C3CCCCC3)CC(=O)N2CCC2=CCCCC2)cc1 (configuration not stated)	u	x	x	x	16µM*	5%
CCOC(=O)N1CCc2c(sc(NCc3sccc3C)c2C(=O)Nc2ccccc2OCC)C1	u	x	x	x	23µM*	9%
Cc1ccc(S(=O)(=O)NC2=C(N3CCN(Cc4ccccc4)CC3)C(=O)c3ccccc3C2=O)cc1	23µM*	u	u	-11	16µM*	0%
O=C(Nc1ccccc1)C(=O)Nc1ccccn1	-5%	8	2	11	-22%	2%
CCOC(=O)N1CCN(S(=O)(=O)c2cccc3nonc23)CC1	-6%	-1	2	14	-19%	4%
COc1cc2[nH]cc(C(=O)NCc3ccccc3)c(=O)c2cc1OC	u	x	u	-16	26µM*	2%
C=CC(=O)N1c2ccccc2Sc2ccc(NC(=O)OCC)cc21	u	4	9	-112*	29µM*	x
COc1cccc(N2CCN(CC(=O)Nc3nnc(-c4ccccc4)s3)CC2)c1	23µM*	-23	u	-12	21µM*	9%
